In PubChem BioAssay (EPA / NIEHS) one finds outcome and AC50 data, which are given here for three compounds.

Calls of active or inactive are those of the source. How the source made its calls: active means hit-call score of the fitted dose curve at least 0.9, where 1 is the maximum; inactive means score below 0.9.

What all share (details): mRNA level, 48 h; actives raise or lower the signal
Read-out in assay [1]: Glutathione S-transferase M3 (GSTM3), GSTM3 (gene 2947)
Description: LTEA_HepaRG_GSTM3: Life Technologies and Expression Analysis (LTEA) Assay for Glutathione S-transferase M3 (GSTM3) using HepaRG (AID 2283501). Put shortly:
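HepaRG, plated 48 h, then serum-free induction medium; test chemical 48 h, duplicate; 100 uM top, half-log x8, 0.5% DMSO. Read-out: GSTM3 mRNA (TaqMan qRT-PCR, Fluidigm array). Bidirectional fit vs DMSO.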

Read-out in assay [2]: Heat shock 70 kDa protein 1 (HSPA1A), gene 3303
Kind of assay: LTEA_HepaRG_HSPA1A: Life Technologies and Expression Analysis (LTEA) Assay for Heat shock 70 kDa protein 1 (HSPA1A) using HepaRG (AID 2283502). Put shortly: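 Readout is HSPA1A transcript level by microfluidic qRT-PCR, normalized to three housekeeping genes and analysed for gain or loss of signal relative to 0.5% DMSO. Human HepaRG cultures received test chemicals for 48 h at up to 100 uM.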

Read-out in assay [3]: Hypoxia-inducible factor 1-alpha (Homo sapiens) (UniProt Q16665)
Kind of assay: LTEA_HepaRG_HIF1A: Life Technologies and Expression Analysis (LTEA) Assay for Hypoxia-inducible factor 1 (HIF1A) Trancription factor using HepaRG (AID 2283503). In a few lines:
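Differentiated HepaRG cells in serum-free induction medium exposed 48 h, in duplicate, to 8-point half-log series from 100 uM in 0.5% DMSO. HIF1A mRNA measured by TaqMan qRT-PCR, normalized to ACTB/GAPDH/POLR2A, fitted bidirectionally versus DMSO.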

Read-out in assay [4]: 3-Hydroxy-3-Methylglutaryl-CoA Synthase 2 (HMGCS2), HMGCS2 (gene 3158)
Description: LTEA_HepaRG_HMGCS2: Life Technologies and Expression Analysis (LTEA) Assay for 3-Hydroxy-3-Methylglutaryl-CoA Synthase 2 (HMGCS2) using HepaRG (AID 2283504). Put shortly: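 HepaRG, plated 48 h then switched to serum-free induction media; cmpd 8-pt, max 100 uM, 1/2-log, 0.5% DMSO, n=2, 48 h. HMGCS2 mRNA by Fluidigm TaqMan qRT-PCR, ACTB/GAPDH/POLR2A norm; bidirectional fit vs DMSO.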

Read-out in another assay: HGF (gene 3082)
Kind of assay: LTEA_HepaRG_HGF: Life Technologies and Expression Analysis (LTEA) Assay for Hepatocyte Growth Facto (HGF) using HepaRG (AID 2283505). Put shortly:
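Read-out is HGF transcript level by qRT-PCR, normalized to three housekeeping genes, fitted bidirectionally against 0.5% DMSO vehicle. Human HepaRG cells received test chemicals for 48 h at up to 100 uM.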

Read-out in assay [5]: Insulin Like Growth Factor 1 (IGF1), IGF1 (gene 3479)
Description: LTEA_HepaRG_IGF1: Life Technologies and Expression Analysis (LTEA) Assay for Insulin Like Growth Factor 1 (IGF1) using HepaRG (AID 2283506). In a few lines:
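HepaRG, plated 48 h, then switched to serum-free induction media; test chemical 8-pt half-log from 100 uM (0.5% DMSO), duplicate, 48 h. Lysis in RLT, TaqMan qRT-PCR, norm. ACTB/GAPDH/POLR2A. Bidirectional fit vs DMSO.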

Read-out in assay [6]: Insulin-like growth factor-binding protein 1 (IGFBP1), IGFBP1 (gene 3484)
Description: LTEA_HepaRG_IGFBP1: Life Technologies and Expression Analysis (LTEA) Assay for Insulin-like growth factor-binding protein 1 (IGFBP1) using HepaRG (AID 2283508). Put shortly: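 Thawed HepaRG cells are plated for 48 h, switched to serum-free induction medium, then dosed in duplicate for another 48 h (100 uM top, half-log steps). Lysates in RLT go to qRT-PCR, and gain or loss of signal is fitted relative to vehicle.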

Read-out in assay [7]: Interleukin 6 Receptor (IL6R), IL6R (gene 3570)
Description: LTEA_HepaRG_IL6R: Life Technologies and Expression Analysis (LTEA) Assay for Interleukin 6 Receptor (IL6R) using HepaRG (AID 2283510). In a few lines:
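Readout is IL6R transcript level by TaqMan qRT-PCR, normalized to three housekeeping genes and fitted bidirectionally against 0.5% DMSO controls. Human HepaRG cells received chemicals for 48 h in serum-free induction medium, highest concentration 100 uM.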

Read-out in assay [8]: Potassium channel subfamily K member 1 (KCNK1), KCNK1 (gene 3775)
Description: LTEA_HepaRG_KCNK1: Life Technologies and Expression Analysis (LTEA) Assay for Potassium channel subfamily K member 1 (KCNK1) using HepaRG (AID 2283511). Put shortly: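 Differentiated human HepaRG cells in serum-free induction medium were exposed in duplicate for 48 h to 8 half-log concentrations up to 100 uM in 0.5% DMSO. KCNK1 mRNA was measured by TaqMan qRT-PCR, normalized to ACTB, GAPDH and POLR2A, and fitted bidirectionally versus DMSO.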

Read-out in assay [9]: Keratin 19 (KRT19), KRT19 (gene 3880)
Description: LTEA_HepaRG_KRT19: Life Technologies and Expression Analysis (LTEA) Assay for Keratin 19 (KRT19) using HepaRG (AID 2283512). In a few lines: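 KRT19 transcript levels, measured by Fluidigm qRT-PCR against three housekeeping genes, are fitted for gain or loss of signal relative to DMSO. Human HepaRG cells receive test chemicals (top 100 uM, half-log steps, 0.5% DMSO) for 48 hours.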

Read-out in assay [10]: JUN Transcription Factor, JUN (gene 3725)
Description: LTEA_HepaRG_JUN: Life Technologies and Expression Analysis (LTEA) Assay for JUN Transcription Factor using HepaRG (AID 2283513). Put shortly:
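Cells plated 48 h, medium switched to serum-free induction medium, then dosed 48 h (100 uM top, half-log dilutions, 0.5% DMSO). RNA isolated; JUN measured by qRT-PCR against three housekeeping genes; gain or loss fitted relative to DMSO.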

Read-out in assay [11]: Lipase C (LIPC), LIPC (gene 3990)
Description: LTEA_HepaRG_LIPC: Life Technologies and Expression Analysis (LTEA) Assay for Lipase C (LIPC) using HepaRG (AID 2283514). Put shortly: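 Differentiated human HepaRG cells in serum-free induction medium were exposed in duplicate for 48 h to eight concentrations (top 100 uM, half-log steps, 0.5% DMSO). LIPC mRNA was quantified by TaqMan qRT-PCR, normalized to ACTB, GAPDH and POLR2A, with bidirectional fitting versus DMSO.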

Read-out in assay [12]: Lipoprotein lipase (LPL), LPL (gene 4023)
Kind of assay: LTEA_HepaRG_LPL: Life Technologies and Expression Analysis (LTEA) Assay for Lipoprotein lipase (LPL) using HepaRG (AID 2283515). In a few lines:
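Differentiated human HepaRG cells in serum-free induction medium were exposed in duplicate for 48 h to eight half-log concentrations (top 100 uM) in 0.5% DMSO. LPL mRNA was quantified by TaqMan qRT-PCR, normalized to ACTB, GAPDH and POLR2A.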

Read-out in assay [13]: MicroRNA 122 (MIR122), gene 406906
Description: LTEA_HepaRG_MIR122: Life Technologies and Expression Analysis (LTEA) Assay for MicroRNA 122 (MIR122) using HepaRG (AID 2283516). Further: the transcript read is the microRNA miR-122. Put shortly:
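HepaRG plated 48 h, switched to serum-free induction medium, then treated in duplicate for 48 h (100 uM top, half-log steps, 0.5% DMSO vehicle). RNA isolated, qRT-PCR performed, concentration-response fitted both directions relative to DMSO.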

Read-out in assay [14]: matrix metalloproteinase-10 (MMP10), MMP10 (gene 4319)
Description: LTEA_HepaRG_MMP10: Life Technologies and Expression Analysis (LTEA) Assay for matrix metalloproteinase-10 (MMP10) using HepaRG (AID 2283517). In a few lines: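 HepaRG, collagen I, ~100,000 cells/well; serum-free induction medium; 48 h exposure, duplicate, 8-pt half-log to 100 uM, 0.5% DMSO. Readout: TaqMan qRT-PCR, normalized to ACTB/GAPDH/POLR2A; bidirectional fit vs DMSO.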

Read-out in a further assay: MYC, MYC (gene 4609)
Description: LTEA_HepaRG_MYC: Life Technologies and Expression Analysis (LTEA) Assay for MYC using HepaRG (AID 2283518). In a few lines:
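HepaRG, ~100,000 cells/well, collagen I; 48 h plating; serum-free induction medium; 48 h dosing, duplicate, 100 uM top, half-log, 0.5% DMSO; total RNA → qRT-PCR MYC; gain/loss fit vs DMSO.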

Read-out in assay [15]: matrix metalloproteinase-3 (MMP3), MMP3 (gene 4314)
Description: LTEA_HepaRG_MMP3: Life Technologies and Expression Analysis (LTEA) Assay for matrix metalloproteinase-3 (MMP3) using HepaRG (AID 2283519). Put shortly:
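Differentiated human HepaRG cells, plated 48 h on collagen I, were exposed in duplicate for 48 h in serum-free induction medium to eight half-log concentrations up to 100 uM in 0.5% DMSO. MMP3 mRNA was quantified by TaqMan qRT-PCR, normalised to ACTB, GAPDH and POLR2A.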

Read-out in assay [16]: Paternally Expressed 10 (PEG10), PEG10 (gene 23089)
Kind of assay: LTEA_HepaRG_PEG10: Life Technologies and Expression Analysis (LTEA) Assay for Paternally Expressed 10 (PEG10) using HepaRG (AID 2283520). Put shortly: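 HepaRG, 48 h post-plating → serum-free induction medium → 48 h chemical exposure (duplicate, 8-pt, max 100 uM, half-log, 0.5% DMSO) → lysis in RLT → TaqMan qRT-PCR for PEG10, ACTB/GAPDH/POLR2A normalisation.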

Sequence of Hypoxia-inducible factor 1-alpha (Homo sapiens) (Q16665 whole entry, looked up): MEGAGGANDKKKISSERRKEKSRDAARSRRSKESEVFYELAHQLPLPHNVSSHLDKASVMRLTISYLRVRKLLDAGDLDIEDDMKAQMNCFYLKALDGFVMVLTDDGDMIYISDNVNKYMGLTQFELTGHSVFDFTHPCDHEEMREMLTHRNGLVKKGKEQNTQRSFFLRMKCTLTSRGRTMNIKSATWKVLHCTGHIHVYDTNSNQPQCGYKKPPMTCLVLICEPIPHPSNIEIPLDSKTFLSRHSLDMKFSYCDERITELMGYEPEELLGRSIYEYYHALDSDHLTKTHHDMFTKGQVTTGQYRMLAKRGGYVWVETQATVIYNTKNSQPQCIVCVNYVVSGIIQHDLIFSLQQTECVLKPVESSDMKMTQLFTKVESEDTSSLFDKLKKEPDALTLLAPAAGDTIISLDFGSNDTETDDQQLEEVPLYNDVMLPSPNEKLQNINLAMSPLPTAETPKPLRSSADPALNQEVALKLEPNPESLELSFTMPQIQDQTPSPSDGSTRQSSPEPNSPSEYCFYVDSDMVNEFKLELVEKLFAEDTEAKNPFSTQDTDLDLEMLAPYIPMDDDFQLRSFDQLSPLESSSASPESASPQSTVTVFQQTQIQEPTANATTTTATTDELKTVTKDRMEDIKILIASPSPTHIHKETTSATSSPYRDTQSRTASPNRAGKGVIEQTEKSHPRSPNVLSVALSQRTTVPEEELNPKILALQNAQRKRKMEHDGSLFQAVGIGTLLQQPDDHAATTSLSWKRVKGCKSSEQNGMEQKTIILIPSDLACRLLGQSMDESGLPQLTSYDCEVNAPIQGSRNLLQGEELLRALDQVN

On to `O=C(Oc1ccc(Br)cc1)N1CCN2CCC1CC2`, for which the outcome (in assay [1]; in [2]; in assay [3]; in assay [4]; with HGF (gene 3082); in [5]) was inactive. Moreover, the compound was classed as inactive in assay [6], in [7], in [8], in [9], in [10] and in assay [11]. Besides, the outcome was “inactive” in assay [13]; “inactive” in assay [14]; “inactive” with MYC, MYC (gene 4609); “inactive” in assay [15]; “inactive” in [16]. The AC50 (commonly the concentration at which the activity in the assay is half-maximal) in [12] was 74.4 µM (active).

As to `Clc1ccc(C(c2ccc(Cl)cc2)C(Cl)(Cl)Cl)cc1`, the outcome (in [1]; in assay [3]; in assay [4]; with HGF (gene 3082); in assay [6]; in [7]) was inactive. Further, the outcome in assay [8] is “inactive”; in assay [9], “inactive”; in assay [10], “inactive”; in [13], “inactive”; in assay [14] it was “inactive”; in the assay with MYC, MYC (gene 4609), “inactive”. Also, in [16], the compound was classed as inactive. Also, the half-maximal activity concentration (AC50) was 23.3 µM (active) in assay [2], 50 µM (active) in assay [5], 84.5 µM (active) in [11] and 50 µM (active) in assay [12].

`c1ccc2c(c1)oc1ccccc12`: the result (in [1]; in [2]; in assay [3]; in [4]; in the assay with HGF (gene 3082); in assay [5]) was inactive. Besides, the call in assay [6], in [8], in [9], in [10], in assay [11] and in [12] was inactive. Also, the outcome in [13] is “inactive”; in assay [14], “inactive”; with MYC, MYC (gene 4609), “inactive”; in [16], “inactive”.
